# Measurements published in PubChem BioAssay (NCATS).
# Inconclusive results are not listed. Values without a mark were called inactive. The call rests on the fitted dose curve; in most records, active means well fitted cell-killing curve with a large enough effect; inconclusive means small, poorly fitted or top-dose-only effect; inactive means flat fitted curve, though single readings scatter.
# Experiment: Cell Viability - LYMP2-013 (AID 970);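 further: 0% = DMSO only and full inhibition = tetraoctylammonium bromide control; nearly all actives have a fitted effect of over 55% in size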
# Details: LYMP2-013 lymphoblastoid cells viability; series mostly up to 92.2 µM; activity change, negative = cytotoxic: at the top concentration
# Source text: NIH Chemical Genomics Center [NCGC]
# NIH Molecular Libraries Screening Centers Network [MLSCN]
# National Institutes of Environmental Health Sciences [NIEHS]
# National Toxicology Program [NTP]
# We have developed a 1536-well cell-based assay for quantitative high throughput screening (qHTS) against a number of cell lines to determine in vitro cytotoxicity of small molecules. This particular assay uses a human lymphoblastoid cell line (LYMP2-013) purchased from Coriell Institute for Medical Research.
# NCGC Assay Protocol Summary:
# The CellTiter-Glo luminescent cell viability assay (Promega) is a homogeneous method to measure the number of viable cells in culture. The end point readout of this assay is based on quantitation of intracellular ATP, an indicator of metabolic activity, using the luciferase reaction. Luciferase catalyzes the oxidation of beetle Luciferin to oxyluciferin and light in the presence of ATP. The luminescent signal is proportional to amount of ATP present.
# Using the CellTiter-Glo luminescent cell viability assay, the amount of cellular ATP was measured in the lymphoblastoid cell line with complete culture medium following compound treatment for 24 hours. The assay was performed in opaque white Kalypsys 1536-well plates. In the screen, tetraoctylammonium bromide was used as positive control. Library compounds were measured for their ability to cause acute toxicity in the cell line, as reflected by a decrease in intracellular ATP levels, in a concentration-dependent manner. […] AC50 values were determined from concentration-response data modeled with the standard Hill equation.
# qHTS protocol for CellTiter Glo lymphoblastoid cellular assay
# [Step] [Parameter] [Value] [Description]
# 1. Reagent; 5 uL; 2500 lymphoblastoid cells/well
# 2. Time; 5 hr; 37 C incubation
# 4. Controls; 23 nL; Tetraoctylammonium bromide 6.4pM to 92 uM
# 5. Time; 24 hr; 37 C incubation
# 6. Reagent; 5 uL; CellTiter Glo reagent
# 7. Time; 30 min; Room Temperature
# 8. Detection; Luminescence; Viewlux plate reader
# Keywords: cell viability, cytotoxicity, lymphoblastoid cell line, luminescence, NTPHTS, NTPHTS_NCGC, NIEHS, DSSTox, MLSMR, MLSCN, NIH Roadmap, qHTS, NCGC
row,SMILES,"activity change, negative = cytotoxic"
1,NC(=O)NC(N)=O,-3.31%
2,CC(=O)Nc1cccc(N)c1,0.056%
3,COC(=O)CCCC(=O)OC,-1.7%
4,Nc1cccc(O)c1,-4.53%
5,CC(=O)OCCC(C)C,3.85%
6,O=C(O)c1ccccc1C(=O)O,3.35%
7,BrC(Br)C(Br)Br,-7.95%
8,CC(C)N(C)C,-7.93%
9,O=C(Cl)c1c(Cl)cccc1Cl,-2.17%
10,Clc1ccc(Cl)c(Cl)c1Cl,-6.8%
11,CCCCC(CC)COC(=O)CCCCC(=O)OCC(CC)CCCC (stereo not given),-1.71%
12,O=[N+]([O-])c1c(Cl)cc(Cl)cc1Cl,-1.92%
13,Nc1ccccc1S(=O)(=O)O,-4.07%
14,CC/C=C/C#N,-2.86%
15,CC(C)=CCC/C(C)=C/C=O,-3.6%
16,CCC(C)(C)C,0.785%
17,Cc1c(C(=O)O)cccc1[N+](=O)[O-],-0.724%
18,CC(C)C(C)C,-6.43%
19,C1COC1,-0.147%
20,CC(C)(O)CCC(C)(C)O,-8.82%

row,SMILES,"activity change, negative = cytotoxic"
1,C[C@@H]1CC2(OC[C@]3(C)O[C@H]23)O[C@H]2C[C@@]3(C)[C@@H]4CC[C@H]5C(C)(C)C(O[C@@H]6OC[C@@H](O)[C@H](O)[C@H]6O)CC[C@@]56C[C@@]46CC[C@]3(C)[C@@H]12 (stereo not given in full),-22.5%
2,c1ccc(Oc2ccccc2)cc1,-5.1%
3,Cc1ccc(C#N)cc1,0.172%
4,NC(=O)CCCCC(N)=O,1.58%
5,NC(=S)NNC(N)=S,-5.29%
6,Nc1nc2ccccc2[nH]1,-14.7%
7,C=CCOC(=O)COCCC(C)C,2.98%
8,N#Cc1ccccc1,0.0213%
9,C=CCOC(=O)CCCCCCCC,1.16%
10,O=C1CCCCC1,4.01%
11,Nc1cc(Cl)c([N+](=O)[O-])cc1O,-12.9%
12,CC(C)Nc1ccccc1,1.49%
13,CC(C)c1ccccc1,-4.83%
14,CCCC(C)CO (stereo not given),-2.62%
15,COCCOC(=O)c1ccccc1C(=O)OCCOC,-8.45%
16,O=[N+]([O-])c1cc(C(F)(F)F)ccc1Cl,-3.46%
17,c1ccc2[nH]cnc2c1,-0.481%
18,CNc1ccc([N+](=O)[O-])cc1,-0.825%
19,CC(=O)OC(C)C,-7.6%
20,Cc1cc(C)cc(O)c1,-7.97%
